# Compound activity as filed in PubChem BioAssay.
# PostGolgi ctrl = yeast control strain growth, post-Golgi counter-screen | efflux-deficient yeast background strain, growth absorbance A615, 16 h | inhibition, % at 10 µM | 5% of 98,000 active | AID 738
# CYP2C19 act = activators of human cytochrome P450 2C19; recombinant CYP2C19, luciferin-H EGE luminescence; stronger effect = higher value; 0 = fully inhibited enzyme, 1 = untreated enzyme; P33261; 96,000 tested, under 10 active; activation factor at 5 µM; AID 1025;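 active = activation factor of at least 2 at 5 µM in the primary screen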;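 note: 0 = wells with 2.5 mM tranylcypromine and 1 = vehicle-only wells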
# Target sequence (P33261 whole entry, looked up): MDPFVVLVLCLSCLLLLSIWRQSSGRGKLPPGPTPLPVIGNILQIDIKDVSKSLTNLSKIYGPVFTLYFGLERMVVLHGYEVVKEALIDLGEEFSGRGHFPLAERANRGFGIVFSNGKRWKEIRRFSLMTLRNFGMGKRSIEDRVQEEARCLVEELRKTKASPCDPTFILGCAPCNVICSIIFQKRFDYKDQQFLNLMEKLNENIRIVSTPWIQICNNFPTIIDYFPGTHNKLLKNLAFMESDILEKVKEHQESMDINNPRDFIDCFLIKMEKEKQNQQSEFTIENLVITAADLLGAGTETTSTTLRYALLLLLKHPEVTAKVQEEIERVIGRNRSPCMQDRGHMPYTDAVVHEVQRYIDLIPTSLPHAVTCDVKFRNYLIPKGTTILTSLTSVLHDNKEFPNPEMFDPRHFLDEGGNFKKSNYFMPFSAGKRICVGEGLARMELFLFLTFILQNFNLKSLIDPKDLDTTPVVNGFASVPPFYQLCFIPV
# CYP2C9 inhib = blocks human cytochrome P450 2C9. P11712. CYP2C9 Supersomes, luciferin-H conversion, luminescence. inhibition, % at 5 µM. 20% of 96,000 active;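 active = blocking of liver enzyme CYP2C9 beyond about 50% at 5 µM, limit read from the data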
# PostGolgi yeast = growth inhibition of a yeast mutant, post-Golgi transport screen; 0.9% of 98,000 active; post-Golgi transport phenotypic cell assay; inhibition, % at 10 µM;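 note: yeast cells grown in 1536-well plates; yeast grown about 18 h at 30C before absorbance read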
# CYP2C19 inh = blocks human cytochrome P450 2C19. P33261. AID 778. 21% of 96,000 active. inhibition, % at 5 µM. CYP2C19 Supersomes, luciferin-H EGE luminescence, 30 min;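 active = CYP2C19 inhibition above a set limit at 5 µM in the primary screen, cut at about 50% in these data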;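 note: plate controls were negative control wells for no effect and 2.5 mM tranylcypromine positive control for full effect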
# CYP2C9 act = increases human cytochrome P450 2C9 activity. P11712. recombinant CYP2C9, luciferin-H conversion, luminescence; stronger effect = higher value; factor 1 = untreated enzyme, 0 = blocked. activation factor at 5 µM. 1.4% of 96,000 active. AID 1024;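 active = activation factor of 2 or more for CYP2C9 at a 5 µM dose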;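 note: 0 = sulfaphenazole-blocked wells and 1 = vehicle-only wells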
# Starred values were filed as active, the others as inactive; nt = no result given. Compounds with a hit are over-represented: about 32% of the library has one in this group of screens. Cut-off read from the data, not from the text of the source, unless noted: active = inhibition above about 30%; inactive = the rest.
SMILES,PostGolgi ctrl,CYP2C19 act,CYP2C9 inhib,PostGolgi yeast,CYP2C19 inh,CYP2C9 act
O=C(N1CCCC1)N1CCN(c2ncnc3c(-c4ccc(Cl)cc4)nsc23)CC1,nt,1.1,-16,nt,-11,1.2
CN=C(NC#N)SCC(=O)c1ccc(Cl)cc1Cl,11,0.2,96*,-3,82*,0
Cc1cccc(NC(=O)CSc2nc3ccc(NC(=O)CSc4nnnn4-c4ccccc4)cc3s2)c1C,3,0.8,68*,-1,19,0.3
CC(C)NC(=O)CSc1nnc(-c2ccc(C(C)(C)C)cc2)n1C,2,nt,nt,-1,nt,nt
O=C(O)CCCNS(=O)(=O)c1ccc2ccccc2c1,24,0.9,-34,3,10,1.3
CC(C)(Oc1ccc(Cl)cc1)C(=O)NCc1ccco1,2,0.9,52*,-8,11,0.5
c1ccc(-n2c(SCc3ccncc3)nnc2-c2ccco2)cc1,-6,0.4,76*,0,59*,0.2
CCNC(=S)N(Cc1ccc(OC)cc1)C1CC(=O)N(c2ccc(OCC)cc2)C1=O (stereo unspecified),12,0.8,20,-6,21,0.8
O=C(Nc1ccc(F)cc1)N1CCN(c2ccc3nnc(-c4ccc(F)cc4)n3n2)CC1,1,0.5,55*,7,50*,0.4
COc1ccccc1N1CCN(S(=O)(=O)/C=C/c2ccccc2)CC1,2,0,66*,-5,100*,0.3
CCOc1ccc(-c2nnc(N)o2)cc1,19,1,-13,10,-2,1.1
CCOc1ccccc1NS(=O)(=O)c1cccc2nsnc12,5,0.1,29,-11,91*,0.7
COC(=O)c1ccccc1S(=O)(=O)N1CCC(c2nc3ccccc3o2)CC1,9,0.1,81*,-2,87*,0.2
O=C(Nc1ccc2oc(-c3ccccc3F)nc2c1)c1cncc(Br)c1,-7,0.9,4,6,5,1
O=C(Nc1ccc2c(c1)OCO2)[C@@H]1[C@@H]2C(=O)N(C3CCCCC3)C(=O)[C@@H]2C2c3ccccc3C=CN21 (stereo partly specified),10,1.1,8,18,-8,0.9
C/C(CCc1ccc2c(c1)OCO2)=N\N=C(/N)SC1CC(=O)N(c2ccccc2F)C1=O (stereo unspecified),-1,0.8,74*,3,21,0.3
CC(=O)c1c(COC(=O)c2cccnc2)nc2ccccc2[n+]1[O-],11,0.5,5,-2,48,0.9
Cc1ccc(NC(=O)CN(C)S(=O)(=O)c2cccs2)cc1F,-1,0.3,32,-3,69*,0.7
COc1ccc(OC)c(NC(=O)COC(=O)c2ccc(-n3cnnn3)cc2)c1,3,0.4,21,-5,63*,0.8
Cc1nc(N2CCC(C)CC2)c2oc3ccccc3c2n1,30*,0.3,70*,4,67*,0.3
O=C(NC1CCCC1)C(c1c[nH]c2ccccc12)N(C(=O)Cn1nnc(-c2ccc(Cl)cc2)n1)c1ccccc1 (stereo unspecified),8,0.7,67*,16,30,0.3
CCC(CC)C(=O)Nc1c2c(nn1-c1ccc(OC)cc1)CS(=O)C2 (stereo unspecified),10,0.8,27,-5,23,0.7
Cc1cc(NC(=O)Nc2cc(C)nn2-c2ccccc2)n(-c2ccccc2)n1,17,0.9,1,-4,14,1
O=C(Nc1nccs1)c1ccc2nccnc2c1,6,0.9,23,-5,8,0.8
COc1cccc(OCCOc2ccccc2OC(C)C)c1,-1,0.1,22,0,90*,0.8
SMILES,PostGolgi ctrl,CYP2C19 act,CYP2C9 inhib,PostGolgi yeast,CYP2C19 inh,CYP2C9 act
Cc1ccc(N(C)C(=O)N2CCN(S(=O)(=O)c3ccc(C)c(C)c3)CC2)cc1,35*,0,78*,8,98*,0.2
CN(C)c1ccc(/C=C/c2ccncc2)cc1,1,0,78*,-2,98*,0.2
COc1ccc(C(=O)COc2ccccc2N2C(=O)C3C4C=CC(C4)C3C2=O)cc1 (stereo unspecified),-2,0.9,12,0,8,0.9
O=C(c1cccc(S(=O)(=O)N2CCOCC2)c1)N1CCCc2ccccc21,2,0.6,5,-6,40,0.9
CC(C)OC(=O)c1ccc(NC(=O)c2ccco2)cc1,7,0.4,45,1,57*,0.5
COC(=O)c1c(C(=O)OC)c(-c2ccc(C)cc2)n2c1CS(=O)C2 (stereo unspecified),0,0.7,34,-7,30,0.7
